Bioassay records as filed in PubChem.
Only some compounds are listed: those with a hit (about 5.7% of all), similar ones and a draw of the others.
DRD3 agonist – activates the human D3 dopamine receptor | P35462 | D3R DiscoveRx beta-arrestin cells, luminescence, 90 min | max activation, % | 0.58% of 410,000 active; in the data active means max activation above about 30%; further: 0% is about no effect
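Agonist mode: compounds and dopamine controls were applied to plated cells for 90 min at 37 degrees C after an overnight attachment at 1500 cells/well. Luminescent read-out followed 30 - 60 minutes at room temperature with DiscoveRx detection reagent.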
GLP1R cytotox – cytotoxic in the GLP-1 receptor inverse agonist counter-screen. HEK293 cAMP-luciferase reporter cells, luminescence, 24 h. Potency, µM (series often up to 38.3 µM), inactives show at the top dose activity change, negative = inhibition, most hits filed as inhibitors. 0.13% of 410,000 active. AID 624418;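 further: loss of luciferase light is scored as toxicity; potency means the concentration at half of the fitted maximal effect; on the % scale 0 is the no-effect control and ±100 the full control effect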
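A 23 nL compound transfer followed 12 hours of cell culture at 37 deg C; exposure then lasted 24 hr. Luciferase assay detection reagent was dispensed and plates read for luminescence after a 12 min room-temperature wait.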
GLP-1R agonist – activates the human GLP-1 receptor. P43220. HEK293 GLP-1R CRE-luciferase, luminescence, 4-6 h; cells express a hypersensitive GLP-1R form. Potency, µM (doses to about 45.6 µM), for inactives: at the top dose activation, usual class: activators. 0.007% of 380,000 active. AID 624172; further: potency means the concentration at half of the fitted maximal effect; % of control where 0% means no effect
DRD3 antagonist – antagonists of human D3 dopamine receptor | P35462 | D3R cells, DiscoveRx beta-arrestin luminescence, antagonist mode; active compounds read low | max response, negative = inhibition, % | 2.5% of 360,000 active | AID 652054; in the data active means max response below about -50%; inconclusive means no clear call, values can overlap the other calls; further: on the % scale 0 is the no-effect control and ±100 the full control effect
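Cells plated overnight at 1500 cells/well, then exposed to library compounds with dopamine controls for 90 minutes at 37 degrees C. DiscoveRx reagent added for 30–60 minutes at room temperature; luminescence read, quantitative HTS format.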
GLP-1R inv ag – GLP-1 receptor (human) inverse agonism; 1.6% of 410,000 active; HEK293 GLP-1R CRE-luciferase, luminescence, 24 h; GLP-1R form is constitutively active; Potency, µM (highest dose often 38.3 µM), inactives show at the top dose activity change, negative = inhibition, hits mostly inhibitors; further: potency means the concentration at half of the fitted maximal effect; on the % scale 0 is the no-effect control and ±100 the full control effect; nearly all actives have a fitted effect of over 55% in size
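Using stably transfected HEK293 (constitutively active GLP-1R, cAMP-luciferase reporter), compounds were incubated 24 hr and luciferase measured by luminescence.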
ClpP mod – qHTS Assay for Activators of ClpP; ATP-dependent Clp protease proteolytic subunit (Bacillus subtilis (strain 168)), P80244; purified B. subtilis ClpP, FRET peptide cleavage, 20 min; Potency, µM (titrated, usually from 57.5 µM), inactives show top-dose activity change, negative = active; 1.9% of 340,000 active; active means well fitted falling curve with a large enough effect; inconclusive means small, poorly fitted or top-dose-only effect; inactive means no such curve, though single readings can be large or run the other way; further: potency means the concentration at half of the fitted maximal effect; the source files actives as falling curves though it sought activators and does not explain the sign; nearly all actives have a fitted effect of over 65% in size
Target sequence (P80244 whole entry, looked up): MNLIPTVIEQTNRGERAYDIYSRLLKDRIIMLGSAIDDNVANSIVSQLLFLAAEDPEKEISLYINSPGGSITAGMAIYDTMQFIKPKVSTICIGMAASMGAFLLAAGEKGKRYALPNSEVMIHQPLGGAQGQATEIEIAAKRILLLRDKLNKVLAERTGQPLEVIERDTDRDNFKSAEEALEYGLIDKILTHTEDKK
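ClpP 10 microg/mL final, pH 8 Tris/KCl buffer with BSA, glycerol, Tween-20; compound pinned in; FRET-FV substrate; RT 20 min; Ex320/Em430; ΔFRET vs ADEP 5.8 microM, DMSO, no enzyme.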
* marks the source's active call; other numbers are inactive results; ? = inconclusive; . = not tested or not shown; ! = not active in a repeat. Unless noted, the call rests on the fitted dose curve; in most records, active means well fitted curve in the direction sought with a large enough effect; inconclusive means small, poorly fitted or top-dose-only effect, or another doubt; inactive means no such curve, though single readings can be large; an effect the other way counts as inactive or inconclusive.

SMILES	DRD3 agonist	GLP1R cytotox	GLP-1R agonist	DRD3 antagonist	GLP-1R inv ag	ClpP mod
CN(C)CCCN1c2ccc([N+](=O)[O-])cc2CCc2cc([N+](=O)[O-])ccc21	.	.	1%	.	.	.
CCNc1ccc(Br)cc(C(=O)/C=C/c2ccc(Cl)cc2Cl)c1=O	-4	-8%	-2%	-78*	?	-2%
COc1ccccc1N1CCN(CCCCOc2cccc3ccccc23)CC1	10	?	1%	-69*	?	-10%
O=C(COc1ccc(/C=N/NS(=O)(=O)c2ccccc2)cc1)NCc1ccccc1	-3	-19%	-8%	7	-9%	-1%
Cc1csc(SCC(=O)N(C)CC(=O)Nc2ccccc2Cl)n1	-4	7%	3%	-6	14%	?
O=C(Nc1ccc(Cl)cc1)c1cc2nc(-c3ccco3)cc(C(F)(F)F)n2n1	11	84%	-1%	9	6%	14µM*
CCN1CCN(C(c2ccccc2)c2nnnn2Cc2ccc3c(c2)OCO3)CC1 (configuration not stated)	-2	0%	-4%	11	13%	1%
Cc1cccc(/C=C/c2onc(C)c2S(=O)(=O)N2CCC(C(=O)N3CCC(C)CC3)CC2)c1	0	-4%	1%	-8	2.8µM*!	0%
COc1cc2c(=O)n(Cc3ccccc3)c(=O)n(CC(=O)NCCc3ccccc3)c2cc1OC	-1	4%	-2%	5	13%	28µM*
COc1cccc(-n2c(SCC(=O)Nc3cc(C)ccc3C)nc3c(oc4ccccc43)c2=O)c1	2	-10%	.	.	-11%	-13%
COc1cc2c(cc1OC)CN(Cc1cc(=O)oc3cc(C)c(C)cc13)CC2	42*	11%	-4%	5	0%	0%
CCOC(=O)c1c(C)c(-c2ccccc2)n(CC(=O)Nc2cc(C)cc(C)c2)c1C	6	4%	1%	.	2%	-5%
CCNC(=O)C1(C)CCCN(Cc2ccc(Oc3ccccc3)cc2)C1 (configuration not stated)	-12	-3%	1%	9	10µM*	0%
O=c1[nH][nH]c(C(F)(F)F)c1C=Nc1ccc(Cl)cc1	-15	0%	-15%	-22	3%	3%
CC(C)(C)Sc1ccc2nc3c(n2c1)CCCC3	1	?	?	6	10µM*	16µM*
CC(C)(C)c1ccc(C(=O)Nc2nc3nc(-c4ccccc4)cc(=O)n3[nH]2)cc1	2	2%	.	.	-19%	-8%
COCCNC(=O)C1CCCN(Cc2cccc(C#N)c2)CC1 (configuration not stated)	1	-1%	-1%	17	12%	0%
O=C(NC1CCCC1)c1ccccc1-c1ccccc1	3	-2%	1%	5	-10%	32µM*
COC(=O)c1nc(NC(=O)c2ccc(Br)cc2)n[nH]1	5	0%	0%	-8	-5%	-2%
Cc1cccc(OCCCN2CCCCCC2)c1	-30	?	0%	-51*	7%	0%
CC1CCCN(C(=O)CNC(=O)c2sc3ccccc3c2Cl)C1 (configuration not stated)	-11	4%	13%	-26	?	-5%
COC(=O)c1ccc(C23CC4(C2)[C@H](CN(Cc2ccc(C(F)(F)F)cc2)[C@@H]4c2ccccc2)C3c2ccccc2)cc1 (some centres not stated)	-8	20%	-1%	0	16%	-4%
CC1=C(C(N)=O)C(c2cccc(Br)c2)n2nc(SCc3ccccc3Cl)nc2N1 (configuration not stated)	56*	-12%	4%	.	4%	-10%
COc1ccc(/C=N\NC(=O)c2ccccc2)cc1COc1ccc(F)cc1	-3	-8%	-5%	11	7.9µM*	-5%
Cc1cc(=O)[nH]c(N=N/C(=N/Nc2ccc(O)cc2)c2ccccc2)n1	2	-23%	-12%	-101*	-23%	-5%
CC1=C(C(=O)Nc2cccnc2)C(c2ccccc2)n2nc(-c3ccc(O)cc3)nc2N1 (configuration not stated)	-2	-5%	.	.	2%	-4%
